The source of these data is PubChem BioAssay AID454 (Sanford-Burnham Center for Chemical Genomics, 2006).

A word on the inhibition: it is the relative decrease from the control value, in per cent.

Structures are written as SMILES. The whole screen tested about 10,000 compounds, of which about 25 (0.2%) were called active.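 The calls were made as follows: active = compound among top-ranked inhibitors of TNF-induced VCAM-1 adhesion protein staining, with the hit upheld by image or statistical review; inactive = the rest, including hits rejected on review.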 The entries come from a sample that favours actives as a whole.

This test can be described thus: suppression of endothelial VCAM-1 upregulation – cell-based, plate reader, pooled HUVEC, TNFa stimulus (AID 454). The conditions noted are these: HUVEC TNFa-induced VCAM-1 surface immunofluorescence; stronger effect = higher value,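 compound tested at 5 µM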.
For the compound `CCOC(=O)c1ccccc1NC1CC(=O)N(c2ccccc2C)C1=O` (centres undefined), the inhibition result is “inactive”. To `CCc1nc(C)c(C#N)c2cc(OC)c(OC)cc12` belongs “inactive”; to `O=C(NCC1CCCO1)c1ccc(C(=O)NCC2CCCO2)cc1` (centres undefined), “inactive”. With `Cc1ccc(C)c2[nH]c(=O)c(CCNC(=O)c3ccc(S(=O)(=O)N(C)C)cc3)cc12` the entry was “inactive”; with `O=S1(=O)C=C(Sc2nnc(-c3ccccc3)o2)c2ccccc21`, “inactive”; with `Cc1cnc(C(=O)Nc2ccc(N3CCOCC3)cc2)cn1`, “inactive”. In the case of `C/C(NC1CCCC1)=C(/C#N)C(N)=O`, the inhibition entry is “inactive”. On to `Cc1cc2oc(=O)cc(CN3CCCCC3)c2cc1C(C)C`, for which the inhibition result was “inactive”.

`Cc1cc(C)nc(NS(=O)(=O)c2ccc(NC(=O)Cn3c(=O)oc4ccccc43)cc2)n1`: the inhibition entry was “inactive”. Turning to `COc1cc(CC(=O)Nc2ncc(C)s2)cc(OC)c1OC`, the inhibition entry was “inactive”. Take `CCOC(=O)c1sc(NS(=O)(=O)c2ccc(NC(C)=O)cc2)nc1C`: the inhibition result is “inactive”. With `O=C(Nc1ccc2c(c1)OCCO2)C1CCCN1S(=O)(=O)c1cccc2cccnc12` (centres undefined) the entry was “inactive”; with `COc1cccc(Cn2c(Oc3ccccc3)nc3c2c(=O)n(C)c(=O)n3C)c1`, “inactive”. To `Cc1ccc2nc(NC(=O)Cn3cc4c(n3)CCCCC4)sc2c1` belongs “inactive”. With `COc1ccc(C2=Nn3c(nnc3-c3ccccc3)SC2)cc1OC` the entry was “inactive”; with `CCc1ccc2[nH]c(=O)c(C(c3nnnn3CC3CCCO3)N3CCN4CCCC4C3)cc2c1` (centres undefined), “inactive”.

Take `O=S1(=O)C=C(Sc2nc3ccccc3s2)c2ccccc21`: the inhibition was 110% (inactive). As to `O=C(COC(=O)c1ccco1)NCc1cccs1`, the inhibition result was “inactive”. With `Cc1cc(C)nc(NC(=O)c2ccc(OC(C)C)cc2)n1` the entry was “inactive”. With `Cc1cc(NC(=O)CSc2nnc(COc3cccc(C)c3C)n2Cc2ccco2)no1` the entry was “inactive”; with `Cn1c(SCc2cccc3ccccc23)nnc1-c1ccco1`, “inactive”. With `CCOC(=O)c1cccc(NC(=O)CSc2nc3cccnc3n2C)c1` the entry was “inactive”; with `Cc1ccc(O)c(-c2cc(C(=O)Nc3ccc(S(=O)(=O)N4CC(C)OC(C)C4)cc3)[nH]n2)c1` (centres undefined), “inactive”. As to `CCOCCn1c(CN2CCC(Cc3ccccc3)CC2)nc2c1c(=O)n(C)c(=O)n2C`, the inhibition entry was “inactive”. For the compound `COCCCNC(=O)CCn1c(=O)c2ccccc2n(CC(=O)Nc2ccc(C)cc2C)c1=O`, the inhibition result is “inactive”. With `CCOC(=O)CS(=O)(=O)c1nc(-c2ccccc2)cc(C(F)(F)F)n1` the entry was “inactive”. To `Cc1cc(NC(=O)c2cc(-c3ccco3)on2)n(-c2ccccc2)n1` belongs “inactive”; to `O=C(CCSc1nccn1Cc1ccccc1)N1CCOCC1`, “inactive”; to `Cn1c(=O)cc(OCCCC(=O)N2CCCCC2)c2ccccc21`, 101% (active). To `Clc1ccc(OCc2nnc(SCCN3CCCCC3)n2Cc2ccco2)cc1` belongs 82.9% (active); to `CC(C)(C)C1=Nn2c(nnc2-c2n[nH]c3c2CCC3)SC1`, “inactive”; to `Cn1c(C(=O)NCCN2CCN(c3ccccc3F)CC2)cc2c(=O)n(C)c3ccccc3c21`, “inactive”.

On to `CCOc1ccccc1NC(=O)CCSc1nc2n[nH]c(C)c2c(=N)n1-c1ccccc1Cl`, for which the inhibition result is “inactive”. As to `O=C(Cn1cnc2ccccc2c1=O)NCCC(=O)N1CCN(c2ccccc2)CC1`, the inhibition entry was “inactive”. Turning to `Cc1ccccc1Nc1nc(N)nc(CSCc2c(C)noc2C)n1`, the inhibition entry is “inactive”. With `O=C(O)/C=C/c1ccc(O)c(O)c1` the entry was “inactive”. With `O=C(O)c1[nH]c2ccc(Cl)cc2c1CC(=O)N1CCN(C(=O)c2ccco2)CC1` the entry was “inactive”. As to `Nc1nc(N2CCCCC2)nc(N(c2ccccc2)c2ccccc2)n1`, the inhibition result is “inactive”. With `CCOC(=O)c1[nH]c2ccc(C)cc2c1NC(=O)CN1CCCCC1` the entry was “inactive”; with `O=C1c2ccccc2C(Nc2ccc3nc(-c4cccnc4)[nH]c3c2)N1Cc1ccco1` (centres undefined), 79.2% (active). With `Cc1nnc(SCC(=O)N2c3ccccc3CC2C)s1` (centres undefined), the inhibition entry was “inactive”. As to `Cc1ccc(-c2nc3cnccn3c2Nc2ccc3c(c2)OCO3)o1`, the inhibition result was “inactive”.

For `CCOc1cccc(Oc2ccc(C(F)(F)F)cn2)c1`, the inhibition result is “inactive”.

With `OCCn1c(-c2ccc3c(c2)OCO3)csc1=Nc1ccccc1`, the inhibition result was “inactive”.

With `Cc1nc(-c2ccccc2)sc1C(N)=O`, the inhibition result is “inactive”. Consider `COc1ccc(C(=O)Cn2nnc(-c3cccs3)n2)cc1`, for which the inhibition result was “inactive”. To `Nc1ncnc2nc(SCCN3CCCCC3)[nH]c12` belongs “inactive”; to `Nc1nc(SCc2ccc(Cl)cc2Cl)n[nH]1`, “inactive”; to `CCOC(=O)N1CCN(S(=O)(=O)c2cc(Cl)ccc2Cl)CC1`, “inactive”. With `CCc1nnc2c3cnn(-c4ccccc4)c3ncn12` the entry was “inactive”.

For the compound `COC(=O)c1cc(=O)n(Cc2ccc3c(c2)OCO3)c(=Nc2ccccc2)s1`, the inhibition is 96% (active).

Turning to `CSc1ncc(Cl)c(C(=O)Nc2ccc(S(=O)(=O)N3CCOCC3)cc2)n1`, the inhibition entry was “inactive”. `Cc1cc(C)n(-c2nc3ccccc3c(=O)n2OCCOc2ccccc2)n1`: the inhibition entry was “inactive”. With `Cc1nn(-c2ccc(F)cc2)c2c1cc(C#N)c1nc3ccccc3n12` the entry was “inactive”. To `C/C(=C\c1cc(C(=O)O)c(C)o1)CO` belongs “inactive”; to `Clc1ccc(C2=Nn3c(nnc3-c3n[nH]c4c3CCC4)SC2)cc1Cl`, 106% (active). Consider `COc1ccc(N2CCN(c3ncnc4c3cnn4-c3ccc(C)cc3C)CC2)cc1`, for which the inhibition result is “inactive”. With `CCCCn1nnnc1SCC(=O)N1CCN(C(=O)c2ccco2)CC1` the entry was “inactive”; with `Cn1c(=O)c2c(nc(SCC(=O)NCc3ccc4c(c3)OCO4)n2Cc2ccccc2)n(C)c1=O`, “inactive”.

For the compound `CC(=O)Nc1nc(C)c(-c2csc(Nc3ccc(O)cc3)n2)s1`, the inhibition result was “inactive”.

Take `CC(=O)N1CCN(c2ccc(N=Cc3c(O)n(Cc4ccccc4)c(=O)[nH]c3=O)cc2)CC1`: the inhibition entry is “inactive”.

With `O=S(=O)(Cc1ccc(Cl)cc1)Nc1ccc2c(c1)OCO2`, the inhibition entry is “inactive”. Consider `Cc1ccc(SC(C)c2nc(-c3ccccc3)no2)cc1` (centres undefined), for which the inhibition result was “inactive”. To `CC1=C(C(N)=O)C(c2ccc(Cl)cc2Cl)n2ncnc2N1` (centres undefined) belongs “inactive”; to `O=C(c1ccccc1)c1ccc(N2CCOCC2)c(NC(=O)c2ccco2)c1`, “inactive”; to `CCOc1ccc2[nH]c(=O)c(C(c3nnnn3CC3CCCO3)N3CCc4ccccc4C3)cc2c1` (centres undefined), “inactive”. To `Cc1ccc(S(=O)(=O)N2CCCC2C(=O)n2nc(C)cc2C)cc1` (centres undefined) belongs “inactive”; to `CC(=O)N1CCN(S(=O)(=O)c2cccc(C(=O)Nc3ccc4c(c3)CCC4)c2)CC1`, “inactive”; to `Cc1cc(C)n2nc[n+](C)c2n1`, “inactive”. With `Cc1ccc2nc(C3CCN(CC(=O)N4CCCCCC4)CC3)[nH]c2c1` the entry was “inactive”; with `Cc1ccc(-n2c(=O)[nH]c3c(C(N)=O)nc(CC(C)C)nc32)cc1`, “inactive”. `CCOC(=O)c1ccc(N=c2sc(C(=O)OC)cc(=O)n2Cc2ccco2)cc1`: the inhibition was 95.5% (active). With `CCOc1ccc(NC(=O)CN2CCN(CC(=O)c3ccc(OCC)cc3)CC2)cc1` the entry was “inactive”. In the case of `CO[C@H]1C[C@@H]2CC[C@@H](C)[C@@](O)(O2)C(=O)C(=O)N2CCCC[C@H]2C(=O)O[C@H]([C@H](C)C[C@@H]2CC[C@@H](O)[C@H](OC)C2)CC(=O)[C@H](C)C=C(C)[C@@H](O)[C@@H](OC)C(=O)[C@H](C)C[C@H](C)C=CC=CC=C1C`, the inhibition is 88.8% (active). With `Cc1ccccc1-c1nc(CN2CCC(C(=O)NCc3cccnc3)CC2)c(C)o1` the entry was “inactive”; with `COc1ccccc1Nc1nc(N)nc(CN2CCN(c3ccccc3F)CC2)n1`, “inactive”. With `O=C(Cn1cc2c(n1)CCCCC2)N1CCc2ccccc21` the entry was “inactive”. To `CCN(CC(=O)Nc1ccc2c(c1)CCC2)Cc1nc2ccccc2c(=O)[nH]1` belongs “inactive”.

As for `CCOC(=O)c1cccc(NC2c3ccccc3C(=O)N2Cc2ccco2)c1` (centres undefined), the inhibition entry was “inactive”. With `CCN(CC)CCOC(=O)c1c(C)oc2ccc(O)cc12` the entry was “inactive”. In the case of `COc1ccc(S(=O)(=O)N2CN(Cc3ccco3)c3nc4ccccc4nc32)cc1`, the inhibition result is “inactive”.

Turning to `CN1C(=O)C(CC(=O)N2CCN(C(c3ccccc3)c3ccccc3)CC2)N(C)C1=O` (centres undefined), the inhibition result was “inactive”.

In the case of `Cc1cccn2c(=O)c3cc(C#N)c(=NC(=O)c4ccncc4)n(Cc4ccco4)c3nc12`, the inhibition entry was “inactive”. `COc1cccc(NC(=O)N2CCC(N3CCCCC3)CC2)c1`: the inhibition result is “inactive”. Turning to `O=C(CN(c1ccc(F)cc1)S(=O)(=O)c1ccc2c(c1)OCCO2)Nc1ccc2c(c1)OCO2`, the inhibition result was “inactive”. To `CCOC(=O)c1cnc(-n2nc(C)cc2C)nc1N1CC(C)OC(C)C1` (centres undefined) belongs “inactive”; to `CCN1CCN(Cc2ccc(NC(=O)Nc3ccc(SC)cc3)cc2)CC1`, “inactive”. In the case of `CS(=O)(=O)N1CCCC(C(=O)NCc2ccccc2Cl)C1` (centres undefined), the inhibition result was “inactive”. With `O=C(c1ccco1)N1CCN(c2cccc(Cl)c2)CC1` the entry was “inactive”; with `COC(=O)c1[nH]c2ccccc2c1NC(=O)CN1CCC(C(N)=O)(N2CCCCC2)CC1`, “inactive”; with `O=C1CC(N2CCOCC2)C(=O)N1c1ccccc1Cl` (centres undefined), “inactive”.

In the case of `CC1(C)Cc2c(sc3c2c(=N)n(Cc2ccco2)c(=O)n3Cc2ccccc2)CO1`, the inhibition entry was “inactive”. On to `CCc1ccc2[nH]c(=O)c(C(c3nnnn3CC3CCCO3)N3CCCc4ccccc43)cc2c1` (centres undefined), for which the inhibition was 93.2% (active). With `COC(=O)c1sc(NC(=O)COc2ccccc2OC)nc1C` the entry was “inactive”; with `O=S(=O)(Nn1cnnc1)c1ccccc1Cl`, “inactive”.

Turning to `C=CS(=O)(=O)c1ccc(Oc2ccc(S(=O)(=O)C=C)cc2)cc1`, the inhibition is 100% (active). Regarding `C[C@]12CC[C@H]3[C@@H](CCC4=CC(=O)CC[C@@]43C)[C@@H]1CC[C@@H]2C(=O)CO`, the inhibition entry was “inactive”. With `CC(=O)[C@H]1CC[C@H]2[C@@H]3CCC4=CC(=O)CC[C@]4(C)[C@H]3CC[C@]12C` the figure was 96.7% (active); with `CCC(=O)N[C@@H]1CC(C(C)(C)NC(=O)CC)CC=C1C` (some centres undefined), “inactive”; with `CC(=O)OCC(=O)[C@H]1CC[C@H]2[C@@H]3CCC4=CC(=O)CC[C@]4(C)[C@H]3CC[C@]12C`, “inactive”. To `Cc1cc(-n2c(C)cc(C(=O)CSc3nnnn3-c3ccc(Cl)cc3)c2C)no1` belongs “inactive”; to `CCCc1cc(Nc2cccc(OC)c2)n2ncnc2n1`, “inactive”; to `CN(C)S(=O)(=O)c1ccc(Oc2ccc(S(=O)(=O)N(C)C)cc2)cc1`, “inactive”. To `O=C(Cn1nc(-c2ccc(Cl)cc2)ccc1=O)NCCCN1CCN(Cc2ccccc2)CC1` belongs “inactive”. With `S=C(NCC1CCCO1)n1nnc2ccccc21` (centres undefined), the inhibition was 104% (active). With `Cn1cccc1Cc1nnc(SCC(=O)N2CCOCC2)n1-c1ccc(F)cc1` the entry was “inactive”; with `CCC1CCCCN1S(=O)(=O)c1ccc(C(=O)Nc2nnc(-c3ccccc3Cl)o2)cc1` (centres undefined), “inactive”.

On to `Cc1nc2sc3c(c2c(=O)o1)CCC3`, for which the inhibition entry is “inactive”.

Turning to `COc1cc(OC)c2c(c1)OC(c1ccc(OC)c(OC)c1)C(O)C2=O` (centres undefined), the inhibition result is “inactive”. With `CC(C)n1c(=NC(=O)c2ccco2)c(C#N)cc2c(=O)n3ccccc3cc21` the figure was 78.8% (active); with `O=C1c2ccccc2C(Nc2ccc(-c3nc4ccccc4[nH]3)cc2)N1Cc1ccco1` (centres undefined), “inactive”. With `CC(=O)NC(CCS(C)(=O)=O)C(=O)Nc1cccc2ccccc12` (centres undefined) the entry was “inactive”; with `COC(=O)CC1SCCNC1=O` (centres undefined), “inactive”; with `C#CCNc1c(C)c(C)nc2ncnn12`, “inactive”.

For `CCNC(=O)C1CC(=O)N(Cc2ccc3c(c2)OCO3)C(=Nc2ccc(OCC)cc2)S1` (centres undefined), the inhibition entry is “inactive”. To `COc1ccc(CNc2oc(-c3cccc4ccccc34)nc2C#N)cc1` belongs “inactive”. To `CCC(C)NC(=O)CC1Oc2ccc(C)cc2NC1=O` (centres undefined) belongs “inactive”. `Cc1ccc(S(=O)(=O)N2CCCC2)cc1S(=O)(=O)N1CCCC1`: the inhibition result is “inactive”. To `CCCCC(=O)NCCNc1nc2c(c(=O)n(C)c(=O)n2C)n1Cc1ccccc1` belongs “inactive”.
